From the supplement of paper PMC11732987, “Enantioselective OTUD7B fragment discovery through chemoproteomics screening and high-throughput optimisation” (Communications Chemistry, 2025)

Legend:
Assay in all cases: log2 ratio of Biotin-Ahx-Ub-VS probe labelling (fragment/DMSO); higher = less target engagement (more negative = stronger competition), active = hit call of the paper (q ≤ 0.05, log2 ratio ≤ -1)
Settings in all cases: compound concentration: 200 uM; treatment time: 3 h
OTUD6B = molecular target: T1, OTUD6B (UniProt Q8N6M0)
T1 sequence (whole entry): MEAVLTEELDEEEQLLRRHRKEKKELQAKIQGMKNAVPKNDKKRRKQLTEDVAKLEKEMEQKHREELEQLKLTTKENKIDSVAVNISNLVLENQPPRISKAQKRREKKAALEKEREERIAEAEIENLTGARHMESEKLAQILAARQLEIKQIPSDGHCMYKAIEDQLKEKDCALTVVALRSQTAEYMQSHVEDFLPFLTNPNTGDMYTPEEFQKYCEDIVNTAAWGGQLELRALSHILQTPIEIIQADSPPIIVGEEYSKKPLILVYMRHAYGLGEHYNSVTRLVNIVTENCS
Procedure, shortened: (§1)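 Fragment (200 µM) or vehicle was incubated for 3 h with triplicate HEK293T lysate samples of 495 µg, which were then treated with Biotin-Ahx-Ub-VS at 0.5 µM final for 1 h. Labelled DUBs were enriched on NeutrAvidin, digested with LysC and trypsin, and analysed by diaPASEF LC-MS/MS. Values are average log2 fragment/vehicle ratios from an unpaired t-test on global-median-normalised Spectronaut label-free quantities, using proteins with ≥2 unique peptides.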

OTUD7B = molecular target: T2, OTUD7B (UniProt Q6GQQ9)
T2 sequence (whole entry): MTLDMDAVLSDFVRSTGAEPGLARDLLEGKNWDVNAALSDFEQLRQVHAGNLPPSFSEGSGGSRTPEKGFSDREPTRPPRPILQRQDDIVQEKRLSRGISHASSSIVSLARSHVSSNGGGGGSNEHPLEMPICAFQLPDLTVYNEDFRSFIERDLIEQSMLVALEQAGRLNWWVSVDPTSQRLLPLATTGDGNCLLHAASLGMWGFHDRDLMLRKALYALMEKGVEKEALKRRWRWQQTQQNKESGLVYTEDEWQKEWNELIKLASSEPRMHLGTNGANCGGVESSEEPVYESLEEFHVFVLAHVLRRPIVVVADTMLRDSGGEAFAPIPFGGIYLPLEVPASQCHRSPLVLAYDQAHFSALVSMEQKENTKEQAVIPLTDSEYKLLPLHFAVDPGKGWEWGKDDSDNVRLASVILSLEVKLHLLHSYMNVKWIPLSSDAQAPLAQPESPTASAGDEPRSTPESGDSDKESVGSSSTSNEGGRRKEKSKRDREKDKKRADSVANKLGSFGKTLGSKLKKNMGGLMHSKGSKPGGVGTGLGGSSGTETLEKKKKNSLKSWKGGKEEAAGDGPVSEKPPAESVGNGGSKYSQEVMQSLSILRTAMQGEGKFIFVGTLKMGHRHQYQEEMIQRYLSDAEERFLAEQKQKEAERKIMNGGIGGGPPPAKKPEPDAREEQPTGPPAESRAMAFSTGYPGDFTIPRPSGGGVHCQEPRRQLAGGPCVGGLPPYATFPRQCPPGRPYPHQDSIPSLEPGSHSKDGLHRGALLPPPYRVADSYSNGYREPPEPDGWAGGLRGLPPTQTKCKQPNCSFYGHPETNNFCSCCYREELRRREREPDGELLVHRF
Procedure, shortened: as §1

PRPF8 = PRPF8 (UniProt Q6P2Q9)
Procedure, shortened: as §1

PSMD7 = molecular target: T3, PSMD7 (UniProt P51665)
T3 sequence (whole entry): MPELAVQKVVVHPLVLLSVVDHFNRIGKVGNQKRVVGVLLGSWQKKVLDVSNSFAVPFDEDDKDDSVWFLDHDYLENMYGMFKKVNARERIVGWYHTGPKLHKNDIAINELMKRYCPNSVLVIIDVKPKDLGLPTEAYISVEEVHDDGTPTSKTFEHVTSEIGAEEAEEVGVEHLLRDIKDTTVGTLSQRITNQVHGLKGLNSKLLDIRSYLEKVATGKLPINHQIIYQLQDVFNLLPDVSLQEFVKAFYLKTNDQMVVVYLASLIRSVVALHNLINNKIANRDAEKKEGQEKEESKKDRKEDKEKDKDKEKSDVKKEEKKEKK
Procedure, shortened: as §1

UCHL1 = UCHL1 (UniProt P09936)
UCHL1, sequence (P09936 whole entry, looked up): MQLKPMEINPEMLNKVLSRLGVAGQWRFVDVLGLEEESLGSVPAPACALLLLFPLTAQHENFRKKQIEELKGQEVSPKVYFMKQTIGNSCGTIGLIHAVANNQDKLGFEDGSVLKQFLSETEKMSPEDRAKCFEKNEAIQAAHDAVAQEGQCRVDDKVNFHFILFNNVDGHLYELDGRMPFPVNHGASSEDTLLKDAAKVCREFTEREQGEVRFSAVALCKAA
Procedure, shortened: as §1

UCHL3 = molecular target: T4, UCHL3 (UniProt P15374)
T4 sequence (whole entry): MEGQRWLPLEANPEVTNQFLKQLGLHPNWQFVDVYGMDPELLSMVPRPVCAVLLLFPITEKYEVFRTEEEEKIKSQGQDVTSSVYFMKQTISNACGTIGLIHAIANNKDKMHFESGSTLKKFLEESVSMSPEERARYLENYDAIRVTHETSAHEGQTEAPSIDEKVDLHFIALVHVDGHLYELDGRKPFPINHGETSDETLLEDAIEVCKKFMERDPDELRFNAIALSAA
Procedure, shortened: as §1

UCHL5 = molecular target: T5, UCHL5 (UniProt Q9Y5K5)
T5 sequence (whole entry): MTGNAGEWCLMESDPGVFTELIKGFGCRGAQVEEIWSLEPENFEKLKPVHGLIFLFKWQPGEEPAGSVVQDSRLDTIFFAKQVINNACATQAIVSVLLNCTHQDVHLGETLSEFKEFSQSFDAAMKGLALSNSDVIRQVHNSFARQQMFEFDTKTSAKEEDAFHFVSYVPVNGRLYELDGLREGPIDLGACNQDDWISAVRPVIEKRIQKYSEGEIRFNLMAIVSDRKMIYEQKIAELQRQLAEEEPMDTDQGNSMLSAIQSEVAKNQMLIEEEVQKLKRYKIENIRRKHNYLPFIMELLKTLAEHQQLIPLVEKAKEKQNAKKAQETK
Procedure, shortened: as §1

USP10 = USP10 (UniProt Q14694)
USP10, sequence (Q14694 whole entry): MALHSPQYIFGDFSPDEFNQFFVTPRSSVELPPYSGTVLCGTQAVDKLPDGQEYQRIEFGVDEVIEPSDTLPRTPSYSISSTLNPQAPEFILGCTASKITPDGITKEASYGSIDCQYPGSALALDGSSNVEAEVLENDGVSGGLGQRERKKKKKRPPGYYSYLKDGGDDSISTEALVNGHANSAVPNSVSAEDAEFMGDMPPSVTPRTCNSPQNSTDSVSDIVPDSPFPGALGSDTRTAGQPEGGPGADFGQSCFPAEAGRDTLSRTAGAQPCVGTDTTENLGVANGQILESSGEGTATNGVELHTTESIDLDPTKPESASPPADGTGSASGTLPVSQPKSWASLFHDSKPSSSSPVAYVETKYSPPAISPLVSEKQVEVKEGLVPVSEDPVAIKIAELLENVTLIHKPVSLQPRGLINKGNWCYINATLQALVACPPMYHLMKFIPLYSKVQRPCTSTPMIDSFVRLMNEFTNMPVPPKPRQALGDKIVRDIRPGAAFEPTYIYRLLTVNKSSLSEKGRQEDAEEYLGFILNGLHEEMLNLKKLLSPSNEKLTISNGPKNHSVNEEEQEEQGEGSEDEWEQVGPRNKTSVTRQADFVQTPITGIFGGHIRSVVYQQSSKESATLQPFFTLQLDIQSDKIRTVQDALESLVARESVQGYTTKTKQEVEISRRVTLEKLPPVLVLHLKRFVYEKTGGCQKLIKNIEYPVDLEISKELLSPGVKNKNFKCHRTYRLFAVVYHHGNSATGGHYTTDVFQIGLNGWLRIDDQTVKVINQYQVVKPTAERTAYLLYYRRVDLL
Procedure, shortened: as §1

USP15 = molecular target: T6, USP15 (UniProt Q9Y4E8)
T6 sequence (whole entry): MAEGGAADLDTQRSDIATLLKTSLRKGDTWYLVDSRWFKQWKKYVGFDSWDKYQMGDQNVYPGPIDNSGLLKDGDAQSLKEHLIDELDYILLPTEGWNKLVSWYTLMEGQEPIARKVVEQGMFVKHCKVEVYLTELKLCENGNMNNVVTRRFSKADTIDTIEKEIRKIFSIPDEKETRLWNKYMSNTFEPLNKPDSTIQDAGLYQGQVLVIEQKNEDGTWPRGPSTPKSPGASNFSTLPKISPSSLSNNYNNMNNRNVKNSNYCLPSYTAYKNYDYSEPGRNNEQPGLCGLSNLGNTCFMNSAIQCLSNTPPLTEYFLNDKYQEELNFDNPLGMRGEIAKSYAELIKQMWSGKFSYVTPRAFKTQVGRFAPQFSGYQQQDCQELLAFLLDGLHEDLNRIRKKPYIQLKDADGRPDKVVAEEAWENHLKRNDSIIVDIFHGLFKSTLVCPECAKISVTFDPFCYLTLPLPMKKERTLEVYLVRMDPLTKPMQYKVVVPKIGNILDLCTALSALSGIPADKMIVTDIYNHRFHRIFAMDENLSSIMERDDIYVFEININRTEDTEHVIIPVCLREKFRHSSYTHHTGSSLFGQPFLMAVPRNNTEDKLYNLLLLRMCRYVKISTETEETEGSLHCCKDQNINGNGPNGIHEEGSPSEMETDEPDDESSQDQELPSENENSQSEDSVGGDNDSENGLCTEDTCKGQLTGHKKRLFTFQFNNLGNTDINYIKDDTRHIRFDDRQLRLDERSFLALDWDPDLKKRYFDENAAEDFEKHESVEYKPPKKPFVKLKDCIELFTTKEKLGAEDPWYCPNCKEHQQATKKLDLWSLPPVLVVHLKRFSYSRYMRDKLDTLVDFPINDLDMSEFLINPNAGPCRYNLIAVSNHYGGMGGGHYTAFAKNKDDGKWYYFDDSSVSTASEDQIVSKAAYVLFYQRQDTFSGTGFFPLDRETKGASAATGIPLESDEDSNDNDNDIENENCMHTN
Procedure, shortened: as §1

USP16 = USP16 (UniProt Q9Y5T5)
USP16, sequence (Q9Y5T5 whole entry, looked up): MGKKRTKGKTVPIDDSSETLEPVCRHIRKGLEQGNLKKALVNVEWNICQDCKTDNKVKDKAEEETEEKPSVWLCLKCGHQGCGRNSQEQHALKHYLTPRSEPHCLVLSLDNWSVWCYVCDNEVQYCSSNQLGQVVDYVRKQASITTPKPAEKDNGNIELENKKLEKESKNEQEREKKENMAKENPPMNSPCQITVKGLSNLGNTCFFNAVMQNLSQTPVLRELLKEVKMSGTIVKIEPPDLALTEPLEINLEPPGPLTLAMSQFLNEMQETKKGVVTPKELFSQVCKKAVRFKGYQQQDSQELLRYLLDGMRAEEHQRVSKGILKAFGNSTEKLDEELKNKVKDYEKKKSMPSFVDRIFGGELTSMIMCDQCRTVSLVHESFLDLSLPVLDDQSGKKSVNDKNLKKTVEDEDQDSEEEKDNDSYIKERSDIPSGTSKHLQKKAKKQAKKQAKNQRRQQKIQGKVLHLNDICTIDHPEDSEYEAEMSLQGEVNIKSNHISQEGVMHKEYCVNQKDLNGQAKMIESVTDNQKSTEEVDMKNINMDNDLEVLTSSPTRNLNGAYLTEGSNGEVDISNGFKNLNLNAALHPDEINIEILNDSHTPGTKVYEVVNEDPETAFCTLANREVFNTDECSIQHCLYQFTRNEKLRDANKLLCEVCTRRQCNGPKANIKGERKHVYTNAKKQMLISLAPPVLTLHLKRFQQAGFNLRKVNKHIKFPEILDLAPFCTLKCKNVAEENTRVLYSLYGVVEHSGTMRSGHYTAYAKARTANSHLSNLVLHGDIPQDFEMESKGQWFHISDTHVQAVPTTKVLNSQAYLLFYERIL
Procedure, shortened: as §1

Measured: log2 ratio of Biotin-Ahx-Ub-VS probe labelling

O=C(CCl)Nc1nnc(CC(F)(F)F)o1
active: UCHL1 -1.5
inactive: OTUD6B -0.105 | OTUD7B -0.451 | PRPF8 0.0577 | PSMD7 -0.157 | UCHL3 -0.128 | UCHL5 -0.204 | USP10 -0.0274 | USP15 -0.341 | USP16 0.0973
